Laboratory results reported in paper PMC5540273 (PLoS ONE, 2017).

Columns and labels:
Conditions in all cases: concentration: 1 μM, replicates: in singlicate; n = 1
YES = tested on: T1, YES
T1 construct: gene YES1

YSK1 = tested on: T2, YSK1
T2 construct: gene STK25

YSK4 = tested on: T3, YSK4
T3 construct: gene MAP3K19

ZAK = tested on: ZAK
ZAP70 = tested on: ZAP70
p38-alpha = tested on: T4, p38-alpha
T4 construct: gene MAPK14

p38-beta = tested on: T5, p38-beta
T5 construct: gene MAPK11

p38-delta = tested on: p38-delta
p38-gamma = tested on: T6, p38-gamma
T6 construct: gene MAPK12
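Also: KINOMEscan kinase panel screen.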

Compound	%Inh (YES)	%Inh (YSK1)	%Inh (YSK4)	%Inh (ZAK)	%Inh (ZAP70)	%Inh (p38-alpha)	%Inh (p38-beta)	%Inh (p38-delta)	%Inh (p38-gamma)
Clc1cc(Cl)cc(Nc2ccnc(Nc3cc(Cl)cc(Cl)c3)n2)c1 [GSK175726]	20%	3%	0%	2%	0%	26%	0%	12%	40%
Cn1cncc1-c1ccc2ncnc(Nc3ccc(OCc4ccccc4)cc3)c2c1 [GW320571]	26%	0%	1%	17%	0%	0%	2%	21%	0%
O=C(Nc1ccccc1)Nc1cccc(Oc2ccc3nccn3n2)c1	0%	0%	87%	35%	0%	0%	0%	0%	19%
COC(=O)c1c(-c2ccccc2)c2cc(C(=O)O)ccc2c(=O)n1Cc1ccccc1	0%	0%	0%	0%	31%	24%	19%	21%	0%
CC(=O)Nc1nc2cnc(Nc3cc(NC(=O)c4cccc(CCC#N)c4)ccc3C)nc2s1	3%	0%	19%	0%	0%	77%	17%	16%	32%
CCn1c(-c2cccnc2O)nc2cnccc21 [SB-736715]	0%	0%	0%	0%	0%	0%	0%	8%	0%
Cl.c1ccc(-c2n[nH]cc2-c2ccnc(-c3ccc(CN4CCOCC4)cc3)c2)nc1 [GW776245]	0%	0%	0%	13%	0%	17%	23%	7%	55%
COc1cc2nccc(Nc3ccc(NC(=O)c4ccc(C)cc4)c(O)c3)c2cc1OC.Cl [GW440132]	17%	20%	9%	23%	0%	0%	0%	23%	0%
CCn1c(-c2ccccn2)nc2cnccc21 [SB-736398]	3%	100%	44%	5%	6%	0%	0%	23%	0%
